Compound activity deposited in PubChem by National Center for Advancing Translational Sciences (NCATS).
PNC inhibitor: inhibitors of perinucleolar compartment assembly; PC3M PTB-GFP, PNC prevalence imaging, 16 h; active compounds read low; hit rate 3.1% among 140,000; activity change (PNC), negative = inhibition, % at 10 µM;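 active means readout at or below -70, meaning at least 70% loss of cells showing the perinucleolar compartment, a nuclear body marking cancer cells; inconclusive means readout between -30 and a set limit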
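Read-out is percentage of cells bearing a perinucleolar compartment, from automated 20x imaging of fixed, Hoechst-stained PC3M PTB-GFP cells. Cells were seeded 4 h, then exposed 16 h to compound (23 nl of library stock) in duplicate plates.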
NPSR antag: blocks cAMP signaling of the human neuropeptide S receptor. CHO-NPSR cells, cAMP TR-FRET, antagonist mode. hit rate 1% among 220,000. Q6W5P4. Potency, µM (titrated, usually from 38.3 µM), most hits filed as inhibitors; further: nearly all actives have a fitted effect of over 50% in size
Target sequence (Q6W5P4 whole entry, looked up): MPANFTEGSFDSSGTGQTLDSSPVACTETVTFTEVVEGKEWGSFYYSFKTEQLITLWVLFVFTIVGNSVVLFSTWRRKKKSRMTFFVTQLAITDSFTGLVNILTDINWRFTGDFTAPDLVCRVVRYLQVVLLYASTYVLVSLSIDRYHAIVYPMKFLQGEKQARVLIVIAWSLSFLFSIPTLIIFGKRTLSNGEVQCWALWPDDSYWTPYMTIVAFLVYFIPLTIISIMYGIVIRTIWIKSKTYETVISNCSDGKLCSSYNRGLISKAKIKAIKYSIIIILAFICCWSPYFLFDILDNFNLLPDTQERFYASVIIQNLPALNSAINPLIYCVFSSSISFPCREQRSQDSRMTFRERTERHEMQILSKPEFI
IMPase Li inh: membrane-permeable IMPase blocker, potentiated with lithium. CHO-M1 cells, IP1 TR-FRET (IP-One), carbachol + lithium. Potency, µM (series often up to 59.4 µM), hits mostly inhibitors. hit rate 0.35% among 210,000;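 further: IP1 builds up when IMPase is blocked and the TR-FRET signal falls; nearly all actives have a fitted effect of over 50% in size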
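Readout is a homogeneous TR-FRET IP1 immunoassay (Ex 320, Em 665 and 620), where raised cytosolic IP1 lowers signal. Cells were CHO-M1 treated 30 min at 37C with test compounds plus a little lithium; AC50 values came from Hill-equation fitting.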
HTT ATP protect: protects HTT-Q103 PC12 cells, measured by ATP; hit rate 0.14% among 230,000; PC12 HTT-Q103 induced, cytoprotection, ATP luminescence, 40 h; Potency, µM (top dose mostly 56.4 µM), actives largely listed as activators; further: nearly all actives have a fitted effect of over 45% in size
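Quantitative HTS on tebufenozide-induced (100 nM) PC12 cells expressing HTTQ103 exon 1–GFP; compounds tested as a concentration series; survival measured via cellular ATP.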
HTT aggregate: mutant huntingtin aggregation inhibition | Potency, µM (top dose mostly 46.1 µM), most hits filed as inhibitors | hit rate 1.1% among 220,000 | PC12 HttQ103-GFP aggregates, Acumen cytometry, 40 h | AID 1688; further: nearly all actives have a fitted effect of over 60% in size
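Compounds (qHTS titration) were added to PC12 cells expressing an ecdysone-driven HTT exon 1 Q103–GFP fusion after induction with 100 nM tebufenozide. Aggregate formation was measured as GFP objects in cell lysates.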
IMPase cell inh: membrane-permeable compound that blocks inositol monophosphatase; P97697; CHO-M1 cells, IP1 accumulation, HTRF TR-FRET ratio; inhibition (IP1 accumulation), % at 46.1 µM; 120,000 tested, under 10 active; AID 901; active means well fitted curve in the direction sought with a large enough effect in the signal ratio, not every such curve was filed as active; inconclusive means small, poorly fitted or top-dose-only effect, or a change in a side signal; inactive means no such curve, though single readings can be large or run the other way; the % refers to the signal ratio;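 further: cells stimulated with carbachol in lithium chloride buffer; higher means more IMPase inhibition seen as more IP1 and lower FRET ratio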
Target sequence (P97697 whole entry, looked up): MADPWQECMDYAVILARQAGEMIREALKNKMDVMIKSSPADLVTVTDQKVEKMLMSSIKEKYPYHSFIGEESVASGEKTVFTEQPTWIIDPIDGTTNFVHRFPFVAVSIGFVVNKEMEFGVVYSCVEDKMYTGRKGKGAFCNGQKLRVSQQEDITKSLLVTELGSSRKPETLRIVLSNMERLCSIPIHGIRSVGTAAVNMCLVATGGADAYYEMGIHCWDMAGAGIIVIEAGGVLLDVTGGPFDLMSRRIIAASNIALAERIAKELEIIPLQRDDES
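Carbachol-driven Gq signalling in CHO-M1 cells (2000/well) generates IP1. Compounds that block IMPase raise IP1 and so reduce the FRET signal from Eu-anti-IP1 and d2-IP1 after a 10 min room-temperature lysis.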
A number is an active result; [ ] = another dose, or the depositor's remark. A selection: hits, their analogues and other compounds. The true share with any hit is near 3.4%. Unless noted, the call rests on the fitted dose curve; in most records, active means well fitted curve in the direction sought with a large enough effect; inconclusive means small, poorly fitted or top-dose-only effect, or another doubt; inactive means no such curve, though single readings can be large; an effect the other way counts as inactive or inconclusive.

Cc1ccc2[nH]c(=O)c(CN(C(=O)c3cccs3)c3ccccc3)cc2c1 was read as PNC inhibitor -85, NPSR antag inactive, IMPase Li inh inconclusive, HTT ATP protect inactive[10 µM], HTT aggregate inactive and IMPase cell inh inactive.
`COC(=O)[C@@H](Cc1c[nH]c2ccccc12)NC(=O)c1cc(=O)[nH]c2ccccc12` gave NPSR antag inactive, HTT ATP protect inactive[10 µM] and HTT aggregate inactive[9.22 µM].
Screening c1ccc(-c2cn(-c3ccccc3)c3[n+]2CCS3)cc1 returned NPSR antag inactive, IMPase Li inh inactive, HTT ATP protect inactive and HTT aggregate inconclusive.
Screening O=C(NCc1cccs1)C1CCN(c2ccc(S(=O)(=O)N3CCOCC3)cc2Cl)CC1 returned PNC inhibitor -124, NPSR antag inconclusive, IMPase Li inh inactive, HTT ATP protect inactive, HTT aggregate inconclusive and IMPase cell inh inactive.
`CCOC(=O)C1CCN(C(=O)c2c(C)oc3c2C(=O)c2ccccc2C3=O)CC1` gave PNC inhibitor inactive, NPSR antag inactive, IMPase Li inh inactive and HTT aggregate inactive.
`COc1ccc(OC)c(S(=O)(=O)N2CCC(C(=O)NCCC3=CCCCC3)CC2)c1` gave PNC inhibitor -100, NPSR antag inactive, IMPase Li inh inactive, HTT ATP protect inactive[10 µM], HTT aggregate inactive and IMPase cell inh inactive.
Screening C=CCSc1nc(-c2ccc3c(c2)OCO3)cc(C(F)(F)F)c1C#N returned PNC inhibitor -96, NPSR antag inconclusive, IMPase Li inh inconclusive, HTT ATP protect inactive, HTT aggregate inactive and IMPase cell inh inactive.
`COc1ccc2c(c1)-c1nc(/N=C/c3ccccc3O)sc1CC2` gave PNC inhibitor inactive, NPSR antag inactive, IMPase Li inh inactive, HTT ATP protect inactive[10 µM] and HTT aggregate inactive.
For COc1cccc(CN(C(=O)Cc2c[nH]c3ccccc23)C(C(=O)NC2CCCCC2)c2ccc(C)o2)c1 (stereo not drawn) the results were PNC inhibitor inactive, NPSR antag inactive, IMPase Li inh inactive, HTT ATP protect inactive[10 µM], HTT aggregate 13µM and IMPase cell inh inactive.
`O=C(O)Cn1nnc(-c2cccs2)n1` gave PNC inhibitor inactive, NPSR antag inactive, IMPase Li inh inactive, HTT ATP protect inactive, HTT aggregate inactive and IMPase cell inh inactive.
For COC(=O)/C=C/S(=O)(=O)c1ccc(NC(C)=O)cc1 the results were PNC inhibitor inactive, NPSR antag inconclusive, IMPase Li inh inactive, HTT ATP protect inactive, HTT aggregate 10µM and IMPase cell inh inactive.
`CCCCC[C@H](O)/C=C/[C@H]1C=CC(=O)[C@@H]1C/C=C\CCCC(=O)O` gave PNC inhibitor -96, NPSR antag inactive, IMPase Li inh inactive, HTT ATP protect inactive and HTT aggregate inactive.
For COc1ccc(Nc2nc3ccc(C)cn3c(=O)c2/C=N/O)cc1 the results were NPSR antag inactive, IMPase Li inh inactive, HTT ATP protect inactive and HTT aggregate inactive.
`COC(=O)C/C=C\[C@@H](C)[C@@H](/C=N\OCC[C@H]1C=C[C@H](OC(C)=O)[C@@H](COC(C)=O)O1)NS(=O)(=O)c1ccc(C)cc1` gave HTT ATP protect inactive[10 µM].
COc1cc(OC)c(/C=C2/C(=O)Nc3ccccc32)c(OC)c1 was read as NPSR antag inactive, IMPase Li inh inactive, HTT ATP protect inactive[1.9 µM] and IMPase cell inh inactive.
NCCNC(=S)S was read as IMPase Li inh inactive and HTT ATP protect inactive[10 µM].
C/C(=N\NC(=O)Cn1ccc(C(F)(F)F)n1)c1ccco1 was read as NPSR antag inactive, IMPase Li inh inactive, HTT ATP protect inactive and HTT aggregate inactive.
For Oc1cccc2c(NC(=S)Nc3ccc(OC(F)F)cc3)cccc12 the results were PNC inhibitor inactive, NPSR antag inactive, IMPase Li inh inactive, HTT ATP protect inactive[10 µM] and HTT aggregate 13µM.
O=C(Cc1nc2ccccc2[nH]1)c1ccc(Br)cc1 was read as NPSR antag inactive, IMPase Li inh inactive, HTT ATP protect inactive and HTT aggregate inactive.
`CCOc1ccc2c(c1)C(N(CCN1CCOCC1)C(=O)Nc1ccccc1)CC(C)(C)O2` (stereo not drawn) gave NPSR antag inactive, IMPase Li inh inactive, HTT ATP protect inactive and HTT aggregate inactive.
Screening COC(=O)c1ccc2nc(-c3ccc(S(C)(=O)=O)cc3)cn2c1 returned NPSR antag inactive, IMPase Li inh 11µM, HTT ATP protect inactive[10 µM] and HTT aggregate inactive.
For O=C(O)c1cccc([N+](=O)[O-])c1 the results were IMPase Li inh inactive and HTT ATP protect inactive.
For CC(C)[C@](N)(C(=O)O)c1ccccc1 the results were IMPase Li inh inactive and HTT ATP protect inactive[10 µM].
`CCn1nc(C)c(NS(=O)(=O)c2ccccc2)c1C` gave PNC inhibitor -105, NPSR antag inactive, IMPase Li inh inactive, HTT ATP protect inactive, HTT aggregate inactive and IMPase cell inh inactive.
Screening O=C(NCCn1ccc2ccccc21)c1ccc(Cl)cc1 returned IMPase cell inh inactive.
Screening COc1ccc(Cl)cc1NC(=O)CSc1nnc(Cc2cccn2C)n1-c1ccc(F)cc1 returned PNC inhibitor -85, NPSR antag inactive, IMPase Li inh inactive, HTT ATP protect inactive, HTT aggregate inactive and IMPase cell inh inactive.
c1cncc(N=c2scc(-c3cccc4ccccc34)n2CCCn2ccnc2)c1 was read as PNC inhibitor -92.5, NPSR antag inactive, IMPase Li inh inactive, HTT ATP protect inactive[10 µM] and HTT aggregate inactive.
Screening O=C(CSc1ccc(-c2ccccc2)nn1)Nc1ccc2c(c1)OCCO2 returned PNC inhibitor -113, NPSR antag inactive, IMPase Li inh inactive, HTT ATP protect inactive[10 µM] and HTT aggregate inactive.
CC(C)(C)OC(=O)NCCc1nnc(S(=O)(=O)Cc2ccc(Cl)cc2Cl)o1 was read as PNC inhibitor inactive, NPSR antag inconclusive, IMPase Li inh inactive, HTT ATP protect inactive[0.074 µM], HTT aggregate 20µM and IMPase cell inh inactive.
For CCOC(=O)c1c(C)[nH]c(C(=O)COC(=O)/C=C/c2ccc(OCC#N)c(OC)c2)c1C the results were NPSR antag inactive, IMPase Li inh inactive and HTT aggregate inactive.
Screening c1ccc(-c2cn3nc4c(nc3n2)CCCC4)cc1 returned PNC inhibitor inactive, NPSR antag inactive, IMPase Li inh inactive, HTT ATP protect inactive, HTT aggregate inactive and IMPase cell inh inactive.
For COc1ccc(N=C2C(=Nc3ccc(OC)cc3)N(c3ccccc3)C(=S)N2C(=O)c2ccc(Cl)cc2)cc1 the results were PNC inhibitor -100, NPSR antag inactive, IMPase Li inh inactive, HTT ATP protect inactive[10 µM], HTT aggregate inactive and IMPase cell inh inactive.
